According to PubChem BioAssay (Tox21):
“And” between values parts separate entries of the source, which are not always exact repeats. Equal values may be shown once. Inconclusive results are not listed. The source made the active and inactive calls. Calls come from the whole dose curve; as a rule, active = well fitted cell-killing curve with a large enough effect in the repeat runs; inconclusive = weak or mixed curves, or effect the other way; inactive = flat fitted curve, though single readings scatter.
% is set by controls: 0 for no effect and ±100 for the full control effect; potency is the fitted concentration of half-maximal effect.

Test: cAMP Responsive Elements (CRE) small molecule agonists, cell-based qHTS assay: qHTS cell viability counter screen (AID 2060914); note: nearly all actives have a fitted effect of over 50% in size
Settings: CRE-bla HEK293T viability, CellTiter-Glo luminescence, 5 h; series mostly up to 92.4 µM; activity change, negative = cytotoxicity: at the top concentration
Procedure, shortened: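 CRE-bla HEK293T cells in 10% dialyzed FBS medium were exposed to compounds for 3 h at 37C after 18 h plating. CellTiter-Glo was then added in the same wells, and luminescence was read after 30 min at room temperature.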
For `O=C(Nc1ccc2[nH]ccc2c1)c1cc2cc(F)ccc2n1Cc1cccc(F)c1`, the “activity change, negative = cytotoxicity” value was -18.2% (inactive). With `C=C1C[C@@H]2[C@H](CC[C@]3(C)C(=O)CC[C@@H]23)[C@@]2(C)C=CC(=O)C=C12` the “activity change, negative = cytotoxicity” value was -10.8% [at 42.5 µM] (inactive). In the case of `C[C@]12Cc3cn[nH]c3C[C@@H]1CC[C@@H]1[C@@H]2CC[C@@]2(C)[C@H]1CC[C@]2(C)O`, the “activity change, negative = cytotoxicity” value is reported as 2.11% [at 42.5 µM] (inactive). In the case of `O=C(O)C(Cl)(Cl)Br`, the “activity change, negative = cytotoxicity” value is reported as 4.7% (inactive). For `O=C(c1ccccc1)C(Cl)Cl`, the “activity change, negative = cytotoxicity” value was 14.1% (inactive). For `c1cc2c(c(N3CCNCC3)c1)OCCO2`, the “activity change, negative = cytotoxicity” value was 0.444% [at 42.5 µM] (inactive). In the case of `II`, the “activity change, negative = cytotoxicity” value is reported as -14.7% (inactive). For `CO/N=C(\C(=O)OC)c1ccccc1CO/N=C(\C)c1cccc(C(F)(F)F)c1`, the “activity change, negative = cytotoxicity” value was -20.1% (inactive). In the case of `C=C(C)[C@H]1Cc2c(ccc3c2O[C@@H]2COc4cc(OC)c(OC)cc4[C@@H]2C3=O)O1`, the Potency is reported as “inactive”. For `Cc1cccc(N)c1`, the Potency was “inactive”. For `Nc1ccccc1C(=O)OC/C=C/c1ccccc1`, the “activity change, negative = cytotoxicity” value was -8.28% (inactive). In the case of `CC[N+]1(C)CCCC(OC(=O)C(O)(c2ccccc2)c2ccccc2)C1` (stereo not given), the “activity change, negative = cytotoxicity” value is reported as -27.9% [at 42.5 µM] (inactive). With `C#CCN(C)[C@H](C)Cc1ccccc1` the Potency was “inactive”. In the case of `CO/C=C(/C(=O)OC)c1ccccc1COc1cccc(C(F)(F)F)n1`, the “activity change, negative = cytotoxicity” value is reported as -18.3% (inactive). For `CCCCON=O`, the “activity change, negative = cytotoxicity” value was -18.4% (inactive). For `C[C@]12Cc3nonc3C[C@@H]1CC[C@@H]1[C@@H]2CC[C@@]2(C)[C@H]1CC[C@]2(C)O`, the Potency was 29.8 µM (active). In the case of `CCCCCCCCCCCCCCCC[N+](C)(C)C`, the Potency is reported as 29.5 µM (active) and 61.1 µM (active) and 26.6 µM (active). In the case of `CNC(=O)O/N=C(\C)SC`, the “activity change, negative = cytotoxicity” value is reported as -14.3% (inactive). For `COC1=CC(=O)O[C@@H](/C=C/c2ccccc2)C1`, the “activity change, negative = cytotoxicity” value was 0.347% (inactive). In the case of `COP(=O)(OC)O/C(=C/Cl)c1cc(Cl)c(Cl)cc1Cl`, the “activity change, negative = cytotoxicity” value is reported as -3.67% (inactive). In the case of `CCOP(=S)(OCC)Oc1cc(Cl)c(Br)cc1Cl`, the “activity change, negative = cytotoxicity” value is reported as -13.3% (inactive). In the case of `O=C1Nc2ccc(Cl)cc2C(c2ccccc2)=NC1O` (stereo not given), the Potency is reported as “inactive”. In the case of `CCCN1CCC[C@@H]2Cc3[nH]ncc3C[C@H]21`, the “activity change, negative = cytotoxicity” value is reported as 7.21% [at 42.5 µM] (inactive). In the case of `COC(=O)C(Br)CBr` (stereo not given), the “activity change, negative = cytotoxicity” value is reported as 0.399% (inactive). With `CC(C)CBr` the “activity change, negative = cytotoxicity” value was 3.79% (inactive). With `BrCCCCBr` the “activity change, negative = cytotoxicity” value was -6.17% (inactive). With `CC(C)(C)NCC(O)c1ccccc1Cl` (stereo not given) the “activity change, negative = cytotoxicity” value was 3.79% [at 42.5 µM] (inactive). With `Cc1ccccc1CO[C@@H]1C[C@@]2(C(C)C)CC[C@]1(C)O2` the “activity change, negative = cytotoxicity” value was -17% (inactive). In the case of `CCCCCCCCCCCCCCCCCC(=O)O`, the Potency is reported as “inactive”. For `Cc1ccc(OP(=O)(Oc2ccccc2)Oc2ccccc2)cc1`, the “activity change, negative = cytotoxicity” value was 0.907% (inactive). For `CC(c1ccccc1)(c1ccc(O)cc1)c1ccc(O)cc1`, the “activity change, negative = cytotoxicity” value was -5.77% (inactive). With `CCc1cc(OC)c(C[C@H](C)N)cc1OC` the “activity change, negative = cytotoxicity” value was -5.45% (inactive). With `CSC(=O)c1c(C(F)F)nc(C(F)(F)F)c(C(=O)SC)c1CC(C)C` the “activity change, negative = cytotoxicity” value was -10.5% (inactive). With `NNC(=O)c1ccccc1` the “activity change, negative = cytotoxicity” value was -11.9% (inactive). With `FC(F)C(F)(F)OCC(Cn1cncn1)c1ccc(Cl)cc1Cl` (stereo not given) the “activity change, negative = cytotoxicity” value was -19% (inactive). With `Nc1ccccc1C(=O)O` the Potency was “inactive”. With `CN=C=S` the Potency was “inactive”. With `C[N+](C)=CCl` the “activity change, negative = cytotoxicity” value was -0.204% (inactive). For `O=C1OC(c2ccc(O)c(S(=O)(=O)O)c2)(c2ccc(O)c(S(=O)(=O)O)c2)c2c(Br)c(Br)c(Br)c(Br)c21`, the “activity change, negative = cytotoxicity” value was 2.54% [at 42.5 µM] (inactive). With `Cc1nnc(-c2ccccc2)c(=O)n1N` the “activity change, negative = cytotoxicity” value was 1.53% (inactive).
